Drawing on PubChem BioAssay AID463173 (ICCB-Longwood Screening Facility, Harvard Medical School, 2010), this text covers survival for 26 compounds.

The campaign covered roughly 52,000 compounds. About 4,300 (8.3%) were called active. Rule as the data show it: active = survival mostly below about 52% (no sharp cut-off); inactive = mostly above about 56%. For the sample, actives were picked, then their nearest neighbours and some compounds at random.

This assay deals with DeltatarO mutant. Put plainly: growth inhibition of S. aureus wild type versus tarO mutant, primary screen, teichoic acid synthesis inhibitors, RN4220, OD600 (AID 463173). Conditions: OD600, 18 h, hits give low values, screened at 18.75 µg/mL (by protocol).
For `CCOC(=O)c1c(C)[nH]c(C)c1S(=O)(=O)N(C)CC(=O)Nc1ccc(C)cc1Br`, the survival is 72% (inactive).

Consider `CCc1nn2c(=O)cc(COC(=O)CNC(=O)c3ccccc3)nc2s1`, for which the survival is 123% (inactive).

Turning to `CCN(c1cccc(C)c1)S(=O)(=O)c1cc(Br)cc2c1N(C(C)=O)C(C)C2` (stereo unspecified), the survival was 51% (active).

In the case of `COc1cc2nc(NCCc3cccc(C)c3)n3nc(-c4ccccc4)nc3c2cc1OC`, the survival was 59% (inactive).

As for `O=C(c1cc2ccccc2oc1=O)N(Cc1ccc2c(c1)OCO2)CC1CCCO1` (stereo unspecified), the survival is 42% (active).

In the case of `CCOc1ccc(NC(=O)C(=O)NCCc2csc(-c3ccc(F)cc3)n2)cc1`, the survival was 82% (inactive).

With `CCOC(=O)c1cnc2c(ccc3ccccc32)c1Nc1ccccc1O`, the survival is 69% (inactive).

As to `CC1CCN(S(=O)(=O)c2ccc3c(c2)N(CC(=O)NCCc2ccc(Cl)cc2)C(=O)CO3)CC1`, the survival is 87% (inactive).

`Cc1cccc(CCNC(=O)c2nc(-c3ccc(Cl)cc3)n3c2CCCCC3)c1`: the survival was 89% (inactive).

With `COc1cc(NC(=O)Cn2c(=O)n(CC(=O)NCCc3ccc(OC)c(OC)c3)c(=O)c3sccc32)cc(OC)c1`, the survival was 49% (active).

In the case of `CCC(=O)N1c2ccc(S(=O)(=O)NCCc3ccccc3)cc2CC1C` (stereo unspecified), the survival was 77% (inactive).

As to `COc1cc2ccccc2cc1C(=O)Nc1cc(-c2nc3ccccc3o2)ccc1C`, the survival was 111% (inactive).

Turning to `CCN(CC)S(=O)(=O)c1nnc(NC(=O)COc2ccccc2Cl)s1`, the survival was 95% (inactive).

On to `Cc1ccc2[nH]c(=O)c(CN(Cc3nnnn3CCc3ccccc3)C3CCCC3)cc2c1`, for which the survival is 91% (inactive).

Regarding `CCOc1ccccc1N(CC)C(=O)c1noc2c1COc1ccc(C)cc1-2`, the survival is 67% (inactive).

Take `COc1ccccc1/C=C(\C#N)c1nc(-c2cc3ccccc3oc2=O)cs1`: the survival is 56% (active).

Turning to `CC(CCc1ccccc1)NC(=O)CSc1n[nH]c(-c2ccc(F)cc2)n1` (stereo unspecified), the survival is 126% (inactive).

Turning to `COc1ccc(N2CCN(CNC(=O)c3ccccc3)CC2)cc1`, the survival is 95% (inactive).

Consider `CCn1c2ccccc2c2cc(NC(=O)COc3cc(C)ccc3C)ccc21`, for which the survival was 29% (active).

As for `O=C(Nc1ccccc1)N1CCN(C(=O)c2nsc3ccccc23)CC1`, the survival was 88% (inactive).

In the case of `COc1cccc(C2C3CN(C(C)=O)CC=C3C(C#N)=C(N)C2(C#N)C#N)c1` (stereo unspecified), the survival was 93% (inactive).

Take `Cc1cc(C)n(CCC(=O)Nc2ccc(Cl)cc2)n1`: the survival was 87% (inactive).

Regarding `CCCC(C(=O)NC1CCCC1)N(Cc1ccccc1)C(=O)Cn1nnc(-c2ccc(C)o2)n1` (stereo unspecified), the survival was 66% (inactive).

For `CCOc1cccc(C2c3c(oc4cc(C)c(C)cc4c3=O)C(=O)N2c2nc(C)c(C)s2)c1` (stereo unspecified), the survival was 74% (active).

Consider `Cc1cc(C)c(NC(=O)Cc2csc(C)n2)c(Cl)c1`, for which the survival is 48% (inactive).

For `Cc1c(C)n(Cc2ccccc2)c2ccc(C(=O)NCCc3ccccc3Cl)cc12`, the survival was 84% (inactive).
